In the antibiotic and cytotoxicity screens of Wong et al. (2023):
About 1,500 (3.8%) of roughly 39,000 compounds were called active. This excerpt belongs to a sample that is enriched for actives.

system: HSkMC (human skeletal muscle cells); assay: cytotoxicity call (relative viability < 0.9); details: 10 µM

| Structure (SMILES) | cytotoxicity call |
| --- | --- |
| O=C1CN(S(=O)(=O)Cc2ccccc2)C[C@H]2[C@@H](c3ccc(C#Cc4cccc(F)c4)cc3)[C@@H](CO)N12 | inactive |
| CO[C@H]1CN(C)C(=O)c2ccc(NS(=O)(=O)CC(F)(F)F)cc2OC[C@@H](C)N(C(=O)NC(C)C)C[C@@H]1C | inactive |
| C[C@H](CO)N1C[C@H](C)[C@H](CN(C)Cc2ccc(Cl)c(Cl)c2)Oc2ccc(NS(=O)(=O)c3ccc(F)cc3)cc2CC1=O | inactive |
| Cc1noc(C)c1NC(=O)Nc1ccc2c(c1)C(=O)N([C@@H](C)CO)C[C@H](C)[C@@H](CN(C)Cc1ccc(C(=O)Nc3ccccc3N)cc1)O2 | inactive |
| CCc1nc2ccc(C(=O)NC3CCN(Cc4ccccc4)CC3)cn2c1N(C)Cc1cc2ccccc2s1 | active |
| C[C@H](CO)N1C[C@H](C)[C@@H](CN(C)C(=O)Nc2ccccc2)Oc2ccc(NC(=O)CCCCCC(=O)Nc3ccccc3N)cc2C1=O | inactive |
| C[C@H](CO)N1C[C@H](C)[C@@H](CN(C)C(=O)Nc2cccc3ccccc23)Oc2c(NC(=O)C3CCCCC3)cccc2C1=O | inactive |
| C[C@@H]1CCCCO[C@H](CN(C)Cc2ccc3c(c2)OCO3)[C@H](C)CN([C@H](C)CO)C(=O)c2cc(NC(=O)Nc3ccc4c(c3)OCO4)ccc2O1 | inactive |
| C[C@@H]1CN([C@H](C)CO)C(=O)c2cccc(NS(=O)(=O)c3ccc(Cl)cc3)c2O[C@H]1CN(C)C(=O)Nc1ccc(C(F)(F)F)cc1 | inactive |
| C[C@@H]1CCCCO[C@@H](CN(C)Cc2ccc(C(=O)O)cc2)[C@@H](C)CN([C@@H](C)CO)C(=O)c2cc(NC(=O)Nc3cccc4ccccc34)ccc2O1 | inactive |
| C[C@@H]1CN([C@@H](C)CO)C(=O)c2cccc(NC(=O)Nc3ccccc3)c2O[C@H]1CN(C)Cc1ccc(-c2ccccc2)cc1 | active |
| C[C@@H]1CN([C@H](C)CO)C(=O)c2cc(N(C)C)ccc2O[C@@H](C)CCCCO[C@H]1CN(C)Cc1ccc(C(=O)Nc2ccccc2N)cc1 | inactive |
| Cc1noc(C)c1NC(=O)Nc1ccc2c(c1)C(=O)N([C@H](C)CO)C[C@H](C)[C@@H](CN(C)C(=O)Nc1cccc3ccccc13)OCCCC[C@H](C)O2 | inactive |
| C[C@H]1CCCCO[C@H](CN(C)C(=O)Nc2cccc3ccccc23)[C@@H](C)CN([C@@H](C)CO)C(=O)c2cc(NS(=O)(=O)c3ccc(F)cc3)ccc2O1 | active |
| O=C1OCCN/C1=C/C(=O)c1ccccc1 | inactive |
| C[C@@H]1CN([C@@H](C)CO)C(=O)c2cc(NS(=O)(=O)c3ccc(F)cc3)ccc2O[C@@H]1CN(C)Cc1ccc(Cl)c(Cl)c1 | inactive |
| CO[C@@H]1CN(C)C(=O)c2cc(NS(C)(=O)=O)ccc2OC[C@H](C)N(C(=O)C2CCCCC2)C[C@@H]1C | inactive |
| CC(=O)OCC(=O)C1(O)CCC2C3CCC4=CC(=O)C=CC4(C)C3(F)C(O)CC21C (stereo not given) | inactive |
| C[C@@H]1CN([C@@H](C)CO)C(=O)c2cccc(NS(=O)(=O)c3cn(C)cn3)c2O[C@H]1CN(C)C(=O)Nc1ccccc1 | inactive |
| COc1ccc(S(=O)(=O)Nc2ccc3c(c2)C(=O)N([C@H](C)CO)C[C@@H](C)[C@H](CN(C)Cc2ccc(-c4ccccc4)cc2)O3)cc1 | inactive |
| C[C@H]1CN([C@@H](C)CO)C(=O)Cc2cc(NC(=O)Nc3ccc(C(F)(F)F)cc3)ccc2O[C@@H]1CN(C)Cc1ccc(Oc2ccccc2)cc1 | active |
| O=C(CN1CCOCC1)NCC[C@H]1CC[C@@H](NC(=O)Nc2ccccc2)[C@H](CO)O1 | inactive |
| CCN(CC)CCCCNc1ncc2cc(-c3c(Cl)cccc3Cl)c(NC(=O)NC(C)(C)C)nc2n1 | inactive |
| COc1ccc(S(=O)(=O)Nc2ccc3c(c2)C(=O)N([C@H](C)CO)C[C@H](C)[C@H](CN(C)Cc2ccc(Cl)c(Cl)c2)OCCCC[C@@H](C)O3)cc1 | inactive |
| Cc1ccc(S(=O)(=O)Nc2ccc3c(c2)C(=O)N([C@@H](C)CO)C[C@@H](C)[C@@H](CN(C)Cc2ccc(-c4ccccc4)cc2)O3)cc1 | inactive |

| Structure (SMILES) | cytotoxicity call |
| --- | --- |
| C[C@H]1CCCCO[C@@H](CN(C)Cc2ccccc2)[C@@H](C)CN([C@@H](C)CO)C(=O)c2cc(NC(=O)c3ccncc3)ccc2O1 | inactive |
| CC(C)NC(=O)Nc1ccc2c(c1)CC(=O)N([C@H](C)CO)C[C@@H](C)[C@H](CN(C)C(=O)Nc1ccc3c(c1)OCO3)O2 | inactive |
| C[C@@H]1CN([C@@H](C)CO)C(=O)c2cc(NC(=O)Nc3ccc(F)cc3)ccc2O[C@@H](C)CCCCO[C@@H]1CN(C)Cc1ccc(C(=O)O)cc1 | inactive |
| O=C(CCCCCCC(=O)N/N=C/c1cc(I)cc(I)c1O)NO | active |
| COc1ccc(S(=O)(=O)Nc2ccc3c(c2)C(=O)N([C@@H](C)CO)C[C@@H](C)[C@H](CN(C)Cc2ccc(Cl)c(Cl)c2)OCCCC[C@@H](C)O3)cc1 | active |
| COc1ccc(S(=O)(=O)Nc2ccc3c(c2)CC(=O)N([C@@H](C)CO)C[C@@H](C)[C@@H](CN(C)Cc2ccc(-c4ccccc4)cc2)O3)cc1 | inactive |
| C[C@H]1CN([C@@H](C)CO)C(=O)CCCn2nncc2CO[C@@H]1CN(C)C(=O)Nc1ccc(N2CCCCC2)cc1 | inactive |
| COc1ccc(S(=O)(=O)Nc2ccc3c(c2)C(=O)N([C@H](C)CO)C[C@H](C)[C@H](CN(C)S(=O)(=O)c2ccc(Cl)cc2)OCCCC[C@H](C)O3)cc1 | inactive |
| Cc1noc(C)c1NC(=O)Nc1ccc2c(c1)C(=O)N([C@@H](C)CO)C[C@H](C)[C@@H](CN(C)S(=O)(=O)c1ccc(Cl)cc1)OCCCC[C@@H](C)O2 | inactive |
| C[C@@H]1CN([C@H](C)CO)C(=O)c2ccccc2-c2ccccc2CO[C@@H]1CN(C)C(=O)Nc1cccc(Cl)c1Cl | inactive |
| C[C@@H]1CCCCO[C@@H](CN(C)Cc2ccc(C(=O)Nc3ccccc3N)cc2)[C@@H](C)CN([C@H](C)CO)C(=O)c2cc(NC(=O)Nc3ccc(F)cc3)ccc2O1 | inactive |
| CO[C@@H]1CN(C)C(=O)c2cc(NC(=O)NC3CCCCC3)ccc2OC[C@H](C)N(CCc2ccccc2)C[C@H]1C | inactive |
| COc1ccc(S(=O)(=O)Nc2cccc3c2O[C@@H](CN(C)C(=O)Nc2c(C)noc2C)[C@@H](C)CN([C@H](C)CO)C3=O)cc1 | inactive |
| C[C@@H]1CCCCO[C@@H](CN(C)C(=O)Nc2ccc(F)cc2)[C@@H](C)CN([C@H](C)CO)C(=O)c2cc(NC(=O)C3CCCCC3)ccc2O1 | inactive |
| C[C@H]1CN([C@@H](C)CO)C(=O)c2cccc(NC(=O)Nc3ccc(C(F)(F)F)cc3)c2O[C@H]1CN(C)Cc1ccc(Cl)c(Cl)c1 | active |
| O=C(c1cn(Cc2cncn2Cc2ccc(Br)cc2)cc1-c1cccc2ccccc12)N1CCOCC1 | active |
| N=C1NC(=O)CS1 | inactive |
| C=CC(=O)Nc1cccc(Nc2nc(Nc3ccc(NC4CN(CCF)C4)cc3OC)ncc2C(F)(F)F)c1 | active |
| C[C@H]1CN([C@@H](C)CO)C(=O)c2cccc(NC(=O)Nc3ccc(C(F)(F)F)cc3)c2O[C@@H]1CN(C)C(=O)Nc1ccc(F)cc1 | inactive |
| C=C(CO)C(=O)O[C@@H]1[C@H]2C(=C)C(=O)O[C@@H]2[C@H]2O[C@]2(C)CC/C=C(/C(=O)OC)[C@H]1OC(C)=O | active |
| C[C@@H]1CN([C@H](C)CO)C(=O)c2cccc(NC(=O)c3ccc(-c4nccs4)cc3)c2O[C@H]1CN(C)Cc1ccccc1 | inactive |
| Cc1ccc(S(=O)(=O)N(C)C[C@@H]2Oc3ccc(NS(=O)(=O)c4cn(C)cn4)cc3C(=O)N([C@H](C)CO)C[C@@H]2C)cc1 | inactive |
| C[C@@H]1CN([C@H](C)CO)C(=O)c2cccc(NC(=O)Nc3ccccc3)c2O[C@@H]1CN(C)Cc1ccc(-c2ccccc2)cc1 | inactive |
| C[C@H]1CN([C@@H](C)CO)C(=O)Cc2cc(NC(=O)Nc3cccc4ccccc34)ccc2O[C@@H]1CN(C)C(=O)Nc1ccc(C(F)(F)F)cc1 | inactive |
| COc1ccc(-c2oc3c(CC=C(C)C)c(O[C@@H]4O[C@H](CO)[C@@H](O)[C@H](O)[C@H]4O)cc(O)c3c(=O)c2O[C@@H]2O[C@@H](C)[C@H](O)[C@@H](O)[C@H]2O)cc1 | active |
